# Assay results published in the supplement of paper PMC7411054.
# Where a name gives a salt, the structure may show the parent alone.
# Key:
# Conditions in all cases: treatment time: 24 h
# HepG2-ACTB-RAB5A [1] = test: lowest phenotypically active concentration; higher = less potent
# Outline: (§1)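 Four wells per concentration (0.3, 1, 3 or 9 µM) were treated for 24 h in each of fifteen gene-edited reporter lines from A549, HepG2 and WPMY1 cells, then imaged live. After normalising live-cell features to solvent control wells, deviation was defined as ≥3 of 4 wells lying past the 95th percentile of control Euclidean distances. Reproducibility was defined as a median replicate Pearson correlation above the 95th percentile of non-replicates. Both had to hold for phenotypic activity.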
# HepG2-CANX-COX4 [2] = test: as above
# Outline: as §1
# HepG2-GM130-SQSTM1 [3] = test: as above
# Outline: as §1
# WPMY1-GM130-SQSTM1 [4] = test: as above
# Outline: as §1
# WPMY1-TP53BP1-CLTA [5] = test: as above
# Outline: as §1
# A549-ACTB-RAB5A = test: phenotypically active (imaging signature differs from DMSO and reproducible) at any of 0.3-9 uM (binary (1 = active, 0 = inactive)); higher = active
# Outline: as §1
# A549-CANX-COX4 = test: as above
# Outline: as §1
# A549-GM130-SQSTM1 = test: as above
# Outline: as §1
# A549-TP53BP1-CLTA = test: as above
# Outline: as §1
# A549-TUBA1B-RELA = test: as above
# Outline: as §1
# HepG2-ACTB-RAB5A [6] = test: as above
# Outline: as §1
# HepG2-CANX-COX4 [7] = test: as above
# Outline: as §1
# HepG2-GM130-SQSTM1 [8] = test: as above
# Outline: as §1
# HepG2-TP53BP1-CLTA = test: as above
# Outline: as §1
# HepG2-TUBA1B-RELA = test: as above
# Outline: as §1
# WPMY1-ACTB-RAB5A = test: as above
# Outline: as §1
# WPMY1-CANX-COX4 = test: as above
# Outline: as §1
# WPMY1-GM130-SQSTM1 [9] = test: as above
# Outline: as §1
# WPMY1-TP53BP1-CLTA [10] = test: as above
# Outline: as §1
# WPMY1-TUBA1B-RELA = test: as above
# Outline: as §1
Structure (SMILES),lowest phenotypically active concentration (HepG2-ACTB-RAB5A [1]),lowest phenotypically active concentration (HepG2-CANX-COX4 [2]),lowest phenotypically active concentration (HepG2-GM130-SQSTM1 [3]),lowest phenotypically active concentration (WPMY1-GM130-SQSTM1 [4]),lowest phenotypically active concentration (WPMY1-TP53BP1-CLTA [5]),phenotypically active (A549-ACTB-RAB5A),phenotypically active (A549-CANX-COX4),phenotypically active (A549-GM130-SQSTM1),phenotypically active (A549-TP53BP1-CLTA),phenotypically active (A549-TUBA1B-RELA),phenotypically active (HepG2-ACTB-RAB5A [6]),phenotypically active (HepG2-CANX-COX4 [7]),phenotypically active (HepG2-GM130-SQSTM1 [8]),phenotypically active (HepG2-TP53BP1-CLTA),phenotypically active (HepG2-TUBA1B-RELA),phenotypically active (WPMY1-ACTB-RAB5A),phenotypically active (WPMY1-CANX-COX4),phenotypically active (WPMY1-GM130-SQSTM1 [9]),phenotypically active (WPMY1-TP53BP1-CLTA [10]),phenotypically active (WPMY1-TUBA1B-RELA)
Cc1sc2c(c1C)C(c1ccc(Cl)cc1)=N[C@@H](CC(=O)OC(C)(C)C)c1nnc(C)n1-2,≤ 0.3 µM,≤ 0.3 µM,≤ 0.3 µM,≤ 0.3 µM,≤ 0.3 µM,1 (active),1 (active),1 (active),1 (active),1 (active),1 (active),1 (active),1 (active),1 (active),1 (active),1 (active),1 (active),1 (active),1 (active),1 (active)
O=c1[nH]c2ccccc2n1C1CCN(CCCC(c2ccc(F)cc2)c2ccc(F)cc2)CC1 [pimozide],3 µM,,3 µM,,,1 (active),0 (inactive),1 (active),0 (inactive),1 (active),1 (active),0 (inactive),1 (active),0 (inactive),1 (active),0 (inactive),0 (inactive),0 (inactive),0 (inactive),0 (inactive)
CC(C)(N)Cc1ccccc1 [phentermine],9 µM,,,9 µM,,0 (inactive),1 (active),0 (inactive),1 (active),0 (inactive),1 (active),0 (inactive),0 (inactive),0 (inactive),0 (inactive),0 (inactive),0 (inactive),1 (active),0 (inactive),0 (inactive)
C[C@H](CCC(=O)O)C[C@H](C)C[C@H](C)C(=O)/C=C(\O)[C@H](C)C[C@H](C)C/C=C/[C@@H](C)[C@@H](O)[C@@H](C)[C@@H](O)C[C@@H]1CC[C@@](C)([C@H]2CC[C@@](C)([C@@H](C)O)O2)O1 [Ionomycin free acid],,9 µM,,9 µM,9 µM,0 (inactive),1 (active),0 (inactive),0 (inactive),0 (inactive),0 (inactive),1 (active),0 (inactive),0 (inactive),1 (active),1 (active),1 (active),1 (active),1 (active),0 (inactive)
CC[C@H]1CN2CC[C@H]1C[C@@H]2[C@@H](O)c1ccnc2ccc(OC)cc12 [Hydroquinidine HCl],,9 µM,9 µM,,,1 (active),0 (inactive),0 (inactive),0 (inactive),1 (active),0 (inactive),1 (active),1 (active),0 (inactive),0 (inactive),1 (active),1 (active),0 (inactive),0 (inactive),1 (active)
O=C(NCCN1CCC2(CC1)C(=O)NCN2c1cccc(F)c1)c1ccc(F)c(F)c1 [ML 298 hydrochloride],9 µM,,9 µM,9 µM,,1 (active),1 (active),1 (active),1 (active),1 (active),1 (active),0 (inactive),1 (active),1 (active),1 (active),1 (active),1 (active),1 (active),0 (inactive),1 (active)
COC1=CC(C)=C[C@@H](C)[C@@H](O)[C@@H](C)CC(C)=CC=C[C@H](OC)[C@@H]([C@@H](C)[C@@H](O)[C@H](C)[C@@]2(O)C[C@@H](O)[C@H](C)[C@@H](C(C)C)O2)OC1=O [Bafilomycin A1],3 µM,3 µM,3 µM,1 µM,3 µM,1 (active),1 (active),1 (active),1 (active),1 (active),1 (active),1 (active),1 (active),1 (active),1 (active),1 (active),1 (active),1 (active),1 (active),1 (active)
N#CC(C#N)=NNc1cccc(Cl)c1,9 µM,9 µM,9 µM,9 µM,3 µM,1 (active),1 (active),1 (active),1 (active),1 (active),1 (active),1 (active),1 (active),1 (active),1 (active),1 (active),1 (active),1 (active),1 (active),1 (active)
CN1C[C@H](C(=O)N[C@]2(C)O[C@@]3(O)[C@@H]4CCCN4C(=O)[C@H](Cc4ccccc4)N3C2=O)C[C@@H]2c3cccc4[nH]cc(c34)C[C@H]21.CN1C[C@H](C(=O)N[C@]2(C)O[C@@]3(O)[C@@H]4CCCN4C(=O)[C@H](Cc4ccccc4)N3C2=O)C[C@@H]2c3cccc4[nH]cc(c34)C[C@H]21 [dihydroergotamine],9 µM,,9 µM,9 µM,9 µM,1 (active),0 (inactive),1 (active),1 (active),1 (active),1 (active),0 (inactive),1 (active),1 (active),1 (active),0 (inactive),0 (inactive),1 (active),1 (active),0 (inactive)
CC[C@H]1CN2CCc3cc(OC)c(OC)cc3[C@@H]2C[C@@H]1C[C@H]1NCCc2cc(OC)c(OC)cc21 [emetine],≤ 0.3 µM,≤ 0.3 µM,≤ 0.3 µM,≤ 0.3 µM,≤ 0.3 µM,1 (active),1 (active),1 (active),1 (active),1 (active),1 (active),1 (active),1 (active),1 (active),1 (active),1 (active),1 (active),1 (active),1 (active),1 (active)
